Experimental data: PubChem BioAssay (Tox21)
Inconclusive results are not listed. Calls of active or inactive are those of the source. Unless noted, the call rests on the fitted dose curve; in most records, active means well fitted curve in the direction sought with a large enough effect in the repeat runs; inconclusive means weak or mixed curves; inactive means no such curve, though single readings can be large; an effect the other way counts as inactive or inconclusive.

How the values were obtained:
[1] = qHTS assay for small molecule agonists of the p53 signaling pathway (AID 651631; calls by dose curve; further: nearly all actives have a fitted effect of over 15% in size; further: potency means the concentration at half of the fitted maximal effect)
Procedure, shortened: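 Readout was fluorescence from the LiveBLAzer FRET substrate, applied for 2 h at room temperature after 16 h compound exposure at 37 °C. Cells were the p53RE-bla HCT-116 line, with beta-lactamase driven by p53 response elements.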

[2] = qHTS assay for small molecules that induce genotoxicity in human embryonic kidney cells expressing luciferase-tagged ATAD5 (AID 651632); further: nearly all actives have a fitted effect of over 15% in size
Procedure, shortened: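 DMSO vehicle served as the control. HEK293T reporter cells, 16 hr at 37C, then 30 min Amplite at room temperature; ATAD5 induction is measured as luciferase activity.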

[3] = qHTS assay for small molecule agonists of the p53 signaling pathway - cell viability (AID 651633; calls by dose curve; further: series mostly up to about 83 µM; nearly all actives have a fitted effect of over 30% in size)
Procedure, shortened: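 Viability counter-read: CellTiter-Glo luminescence (30 min, room temperature) in the same p53RE-bla plates. These plates had been exposed to compounds for 16 h at 37 C.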

[4] = qHTS assay for small molecules that induce genotoxicity in human embryonic kidney cells expressing luciferase-tagged ATAD5 - cell viability (AID 651634; calls by dose curve; further: nearly all actives have a fitted effect of over 25% in size)
Procedure, shortened: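 Here HEK293T cells with the ATAD5 luciferase reporter are incubated with test compounds for 15.5 hr, and cytotoxicity is then gauged by measuring protease activity in live cells using fluorescence.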

[5] = qHTS assay for small molecule disruptors of the mitochondrial membrane potential - cell viability (AID 720634; calls by dose curve;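 further: human HepG2 liver cancer cells; series mostly up to about 83 µM; nearly all actives have a fitted effect of over 20% in size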)
Procedure, shortened: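 Viability of HepG2 cells is scored from ATP content by luminescence; cells are exposed to compound for 1 hr at 37 C and 5% CO2, then dosed with m-MPI dye before the CellTiter-Glo reagent.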

[6] = qHTS assay to test for compound auto fluorescence at 590 nm (red) in HepG2 cells (AID 720674)
Procedure, shortened: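 1 hr compound incubation on HepG2 cells, 37 C, 5% CO2; plate read ex 540 nm / em 590 nm; intensities reported as Rose Bengal sodium equivalents.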

[7] = qHTS assay to test for compound auto fluorescence at 535 nm (green) in HepG2 cells (AID 720675)
[8] = qHTS assay to test for compound auto fluorescence at 460 nm (blue) in HEK293 cells (AID 720678)
Procedure, shortened: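 Auto fluorescence in the blue band was quantified as triamterene equivalency. HEK293 cells were seeded at 2,000/well, dosed after a 4-5 hr attachment, and kept overnight at 37C before the 405/460 nm reading.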

[9] = qHTS assay to test for compound auto fluorescence at 590 nm (red) in HEK293 cells (AID 720679)
Procedure, shortened: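 Autofluorescence equivalency to Rose Bengal sodium, 540/590nm, in HEK293 cells exposed overnight to 23 nL compound per well.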

[10] = qHTS assay to test for compound auto fluorescence at 535 nm (green) in HEK293 cells (AID 720680)
[11] = qHTS assay to test for compound auto fluorescence at 460 nm (blue) in HEK293 cell free culture (AID 720681)
Procedure, shortened: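 Blue fluorescence (Ex 405/Em 460 nm, triamterene-equivalent) was read immediately after pin transfer of compound or DMSO into medium (DMEM, 10% FBS) without cells.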

[12] = qHTS assay to test for compound auto fluorescence at 535 nm (green) in HEK293 cell free culture (AID 720682)
Procedure, shortened: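 Compounds were pin-transferred into cell-free DMEM with 10% FBS, and green fluorescence was read at excitation 485 nm and emission 535 nm. Intensities were expressed as fluorescein-equivalent values.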

[13] = qHTS assay to test for compound auto fluorescence at 590 nm (red) in HEK293 cell free culture (AID 720683)
Procedure, shortened: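 Red-channel autofluorescence of compounds in culture medium (DMEM, 10% FBS), no cells, measured at 540/590 nm. Rose Bengal sodium is the reference fluorophore for equivalence.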

[14] = qHTS assay to test for compound auto fluorescence at 460 nm (blue) in HepG2 cell free culture (AID 720685)
Procedure, shortened: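 Cell-free plates of MEM plus 10% FBS received 23 nL compound or DMSO vehicle; blue-channel (405/460 nm) intensity scored against triamterene as reference fluorophore.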

[15] = qHTS assay to test for compound auto fluorescence at 535 nm (green) in HepG2 cell free culture (AID 720686)
[16] = qHTS assay to test for compound auto fluorescence at 460 nm (blue) in HepG2 cells (AID 720687)
Procedure, shortened: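 Blue-channel autofluorescence (Ex/Em 405/460 nm, triamterene-equivalent) was measured after 1 hr compound exposure at 37 C, 5% CO2. Cells were HepG2, plated overnight at 37 C in MEM plus 10% FBS.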

[17] = qHTS assay to test for compound auto fluorescence at 590 nm (red) in HepG2 cell free culture (AID 720684)
Procedure, shortened: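 Cell-free; medium MEM + 10% FBS; compound or DMSO added by pintool; read Ex 540/Em 590 nm; Rose Bengal sodium as red reference fluorophore.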

[18] = target: Glucocorticoid receptor (Homo sapiens) (UniProt P04150); assay: qHTS assay to identify small molecule agonists of the glucocorticoid receptor (GR) signaling pathway (AID 720691; active means well fitted activation curve with a large enough effect in the signal ratio in the repeat runs, not every such curve was filed as active; the % refers to the signal ratio)
Chain of Glucocorticoid receptor (Homo sapiens) (P04150 whole entry, looked up): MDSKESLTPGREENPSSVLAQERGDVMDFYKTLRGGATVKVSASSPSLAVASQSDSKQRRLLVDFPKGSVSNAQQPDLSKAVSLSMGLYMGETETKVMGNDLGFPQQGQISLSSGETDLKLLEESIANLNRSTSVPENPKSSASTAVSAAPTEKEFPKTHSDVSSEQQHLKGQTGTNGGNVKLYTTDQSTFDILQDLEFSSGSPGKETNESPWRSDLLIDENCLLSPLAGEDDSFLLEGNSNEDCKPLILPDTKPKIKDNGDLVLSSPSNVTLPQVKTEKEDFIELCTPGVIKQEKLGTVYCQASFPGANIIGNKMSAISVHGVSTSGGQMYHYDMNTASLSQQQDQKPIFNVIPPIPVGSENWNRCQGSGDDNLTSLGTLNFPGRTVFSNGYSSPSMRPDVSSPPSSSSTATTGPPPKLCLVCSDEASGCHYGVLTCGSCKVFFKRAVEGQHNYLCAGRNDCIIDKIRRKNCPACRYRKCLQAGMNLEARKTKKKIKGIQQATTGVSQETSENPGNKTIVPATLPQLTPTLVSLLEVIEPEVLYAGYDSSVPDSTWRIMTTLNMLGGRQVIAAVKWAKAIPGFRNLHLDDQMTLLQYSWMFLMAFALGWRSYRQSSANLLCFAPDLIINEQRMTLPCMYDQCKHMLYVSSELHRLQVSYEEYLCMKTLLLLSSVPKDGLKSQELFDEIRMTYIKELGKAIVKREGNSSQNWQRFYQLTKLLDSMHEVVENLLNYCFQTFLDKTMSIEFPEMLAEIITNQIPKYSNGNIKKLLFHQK
Procedure, shortened: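 Compounds in DMSO, alongside positive controls, were added to GR-bla HeLa reporter cells and incubated 18 h at 37 C; GRE-driven beta-lactamase was detected by fluorescence after 2 h with FRET substrate at room temperature.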

[19] = target: Glucocorticoid receptor (Homo sapiens) (UniProt P04150); assay: qHTS assay to identify small molecule antagonists of the glucocorticoid receptor (GR) signaling pathway (AID 720692; active means well fitted inhibition curve with a large enough effect in the signal ratio in the repeat runs, not every such curve was filed as active; the % refers to the signal ratio)
Procedure, shortened: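 In a 1536-well cell format, compounds were added 4 h after seeding GR-bla HeLa cells, together with dexamethasone at 5 nM final; reporter activity was measured by FRET-substrate fluorescence following 18 h at 37 C.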

Measured: Potency

CCCC(C)C(=O)O (stereo not given)
not listed: [17] | [18] | [19]
inactive: all other assays above

C=CCSCC1Nc2cc(Cl)c(S(N)(=O)=O)cc2S(=O)(=O)N1 (stereo not given)
inactive: all assays above

CO[Si](CCCNCCC[Si](OC)(OC)OC)(OC)OC
inactive: all assays above

Cc1c(C)n(CCN(C)C)c2ccc(C(=O)OCCN(C)C)cc12
active: [1] 26.6 µM
not listed: [18] | [19]
inactive: all other assays above

CCCCCN(CCCCC)C(=O)C(CCC(=O)O)NC(=O)c1ccc(Cl)c(Cl)c1 (stereo not given)
not listed: [16]
inactive: all other assays above

CCN1CCCC1CNC(=O)c1cc(S(N)(=O)=O)ccc1OC (stereo not given)
not listed: [19]
inactive: all other assays above

CCCCc1ccc2cccc(S(=O)(=O)O)c2c1
not listed: [19]
inactive: all other assays above
